# p53ts 39C tox: p53ts cell cytotoxicity, nonpermissive temperature; 130,000 compounds, 1.5% hits; H1299-p53A138V viability at 39C, ATP luminescence, 24 h; AID 902; Potency, µM (series often up to 46.1 µM), most hits filed as cytotoxic; further: nearly all actives have a fitted effect of over 55% in size
# IkB signaling: suppresses IkB signaling in ABC-DLBCL reporter cells | ABC-DLBCL IkBa-CBG/CBR dual luciferase ratio, 4 h; response scale: scaled: untreated 0%, proteasome inhibitor 100% | Potency, µM (titrated, usually from 57.1 µM) | 110,000 compounds, 0.04% hits | AID 445; active means well fitted curve in the direction sought with a large enough effect in the signal ratio, not every such curve was filed as active; inconclusive means small, poorly fitted or top-dose-only effect, or a change in a side signal; the % refers to the signal ratio;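 further: the direction sought is a rising ratio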
#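 Curves were fitted separately to fusion (green), unfused (red) and ratio luminescence, then classed by r2, magnitude and activity. Cells: OCI-Ly3, 4 h compound plus doxycycline at 37C; 10 uM MG-132 defined full response.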
# p53ts 32C kill: kills p53ts cells at the permissive temperature. 130,000 compounds, 0.93% hits. AID 924. H1299-p53A138V at 32C, ATP luminescence viability, 24 h. Potency, µM (series often up to 46.1 µM), hits mostly cytotoxic; further: nearly all actives have a fitted effect of over 55% in size
#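 H1299-p53 A138V cells (temperature-sensitive p53) exposed 24 h to up to 46 uM compound at 32C, where p53 is wild-type in conformation. Viability read as ATP luminescence and normalised to DMSO and 100 uM tamoxifen. AC50 fitted with the Hill equation.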
# Imprint erasure: inducers of genomic imprint erasure in mouse ES cells. AID 1948. 110,000 compounds, 0.02% hits. Potency, µM (titrated, usually from 60.7 µM), hits mostly activators. mouse ES Peg3-LacZ reporter, beta-gal luminescence, 40 h
#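 Each well holds 300 Peg3LacZ-Neo (maternal) female ES cells incubated 40 h at 37C, 5% CO2. LacZ is measured by BetaGlo luminescence, with AC50 and maximum efficacy derived from dose-response curves.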
# Hits are given with their value; n = inactive; u = inconclusive; x = no result shown; [ ] = dose if it differs, or a comment. In the library only some 1.6% were active in any assay of this set; here they are far more common. Unless noted, the call rests on the fitted dose curve; in most records, active means well fitted curve in the direction sought with a large enough effect; inconclusive means small, poorly fitted or top-dose-only effect, or another doubt; inactive means no such curve, though single readings can be large; an effect the other way counts as inactive or inconclusive.
SMILES,p53ts 39C tox,IkB signaling,p53ts 32C kill,Imprint erasure
CN1C[C@@H](CNC(=O)OCc2ccccc2)C[C@H]2c3cccc4c3c(cn4C)C[C@@H]21,x,n,x,x
C[CH2][Hg][S]c1ccccc1C(=O)O,1.3µM,x,1µM,n
c1ccc(C(OCCN2CCNCC2)c2ccccc2)cc1,n,n,n,n
C(=C/c1ccccc1)/CN1CCN(CCOC(c2ccccc2)c2ccccc2)CC1,32µM,u,n,n
C[C@H]1C2C=C[C@H]1[C@@H](C(=O)O)[C@@H]2c1c2ccc(=O)c(O)c-2oc2c(O)c(O)ccc12,x,x,x,n[10.9 µM]
CN[C@@H]1C[C@H](c2ccc(Cl)c(Cl)c2)c2ccccc21,25µM,u,n,n
CC(=O)[C@@H]1CC[C@H]2[C@H]3CC[C@H]4C[C@@H](O)CC[C@]4(C)[C@@H]3CC[C@]12C,n,n,n,x
CCCCCCC(C)(C)c1ccc([C@@H]2C[C@H](O)CC[C@@H]2CCCO)c(O)c1,6.3µM,u,13µM,n
CC(C)CCCC1(C)C=Cc2c(O)c3c(c(CCC(C)C)c2O1)OC12C(CC4CC1C(C)(C)OC2(CCC(C)C(=O)O)C4O)C3=O (centres undefined),u,x,n,u
CCN(CC)c1ncnc2c1ncn2[C@@H]1O[C@@H](COP(=O)(O)OP(=O)(O)C(Br)(Br)P(=O)(O)O)[C@H](O)[C@@H]1O,n,n,n,x
CCCCC[CH2][Hg][S]C1=C2N=CNC2NC(N)=N1 (centres undefined),x,x,x,n[10.9 µM]
COc1cc2c(cc1OC)[C@@]13CCN4C=C5CCO[C@H]6CC(=O)N2[C@@H]1[C@@H]6[C@H]5C[C@H]43,n[9.22 µM],n[11.4 µM],n[9.22 µM],x
CCOC(=O)c1ccc(N2C(=O)c3n[nH]c(-c4cccs4)c3C2c2ccc(Cl)cc2Cl)cc1 (centres undefined),u,u,u,n[10.9 µM]
COc1ccc2c(c1)-c1nc(NC(=O)c3ccc(Cl)cc3)sc1CC2,10µM,n,u,n[10.9 µM]
Cc1cccn2c(=O)cc(COc3cccc(NC(=O)COc4ccc(F)cc4)c3)nc12,7.9µM,u,u,n[10.9 µM]
CC(C)=CCCC1(C)C=Cc2c(O)c3c(c(CC=C(C)C)c2O1)OC12C(=CC4CC1C(C)(C)OC2(C/C=C(/C)C(=O)O)C4=O)C3=O (centres undefined),6.3µM,x,4µM,n
CCOC(=O)c1ccc(N2C(=O)c3n[nH]c(-c4cccs4)c3C2c2ccc(C(C)(C)C)cc2)cc1 (centres undefined),16µM,u,u,n[10.9 µM]
O=S(=O)(NCCO)c1cc[c]([Sb])cc1,x,x,x,n[10.9 µM]
CNc1ccccc1C(=O)O,n,x,n,n
CC(C)=CCCC1(C)C=Cc2c(O)c3c(c(CC=C(C)C)c2O1)OC12C(=CC4CC1C(C)(C)OC2(C/C=C(/C)C(=O)O)C4O)C3=O (centres undefined),5µM,x,5µM,n
CCC(=O)OC1CCC2C3CCC4=CC(=O)CC[C@@]4(C)C3CC[C@]12C (some centres undefined),x,x,x,n
COc1c(C)cc(Br)cc1C(=O)Nc1ccc(-c2nc3ncccc3o2)cc1,6.3µM,n,n,n[10.9 µM]
Oc1ccc2c3c1O[C@@H]1c4[nH]c5c(c4C[C@@]4(O)[C@@H](C2)N(CC2CC2)CC[C@]314)C[C@]1(O)[C@@H]2Cc3ccc(O)c4c3[C@@]1(CCN2CC1CC1)[C@H]5O4,n,n,n,x
Cc1cc[c]([Sb]2[O]C([C@H](O)[C@H](O)C(=O)O)[C@@H](CO)[O]2)cc1 (some centres undefined),x,x,x,n[10.9 µM]
COc1cc2c(cc1OC)-c1c(O)c(OC)cc3c1[C@H](C2)N(C)CC3,u,x,32µM,n
SMILES,p53ts 39C tox,IkB signaling,p53ts 32C kill,Imprint erasure
CCN1C[C@]2(C)CC[C@@H](O)[C@]34[C@@H]5CC6[C@@H](OC)C[C@@](O)([C@H]5[C@@H]6O)[C@@H](C[C@@H]23)[C@H]14,n,n,n,x
CCC(=O)OC1CCC2C3CCc4cc(O)ccc4C3CC[C@]12C (some centres undefined),10µM,x,u,n
CN[C@@H]1C[C@@H](c2ccc(Cl)c(Cl)c2)c2ccccc21,13µM,n,20µM,n
COc1ccc2nc(N3CCN(C(=O)CS(=O)(=O)c4ccc(C)cc4)CC3)sc2c1,7.9µM,n,11µM,n[10.9 µM]
COc1cc2c(cc1OC)[C@@]13CCN4C=C5CCO[C@H]6CC(=O)N2[C@@H]1C6[C@H]5C[C@H]43 (some centres undefined),x,x,x,n[10.9 µM]
COc1cc2c(cc1OC)-c1c(O)c(OC)cc3c1[C@@H](C2)N(C)CC3,x,n[11.4 µM],x,x
